KDM5B inhibitor = inhibitors of human KDM5B histone demethylase | Q9UGL1 | KDM5B demethylase, FDH-coupled NADH fluorescence (FDH is formaldehyde dehydrogenase) | Potency, µM (titrated, usually from 57.7 µM), most hits filed as inhibitors | hit rate 2.6% among 220,000 | AID 1347165; active = well fitted inhibition curve with a large enough effect; inconclusive = small, poorly fitted or top-dose-only effect; inactive = no such curve, though single readings can be large or run the other way; note: potency is the fitted concentration of half-maximal effect; 0% is about no effect; nearly all actives have a fitted effect of over 70% in size
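Inhibition is measured as reduced NADH fluorescence generation from FDH coupling to formaldehyde release. Truncated KDM5BΔAP at 200 nM final acts on H3K4me3 peptide (12.5 µM in substrate mix) in pH 7.5 HEPES buffer with Tween-20, 30 min, room temperature.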
IP6K1 inh = blocks human inositol hexakisphosphate kinase 1. IP6K1 kinase, ADP-Glo luminescence, 2 h; hits give low values. activity change, % (series mostly up to about 58 µM). hit rate 0.81% among 140,000. Q92551; in the data active = activity change below about -25%; note: % is set by controls: 0 for no effect and ±100 for the full control effect
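ADP-Glo luminescence measures ADP made by human IP6K1 during a 2 h RT reaction with ATP/IP6 (mix at 1.3 mM/130 uM); top library doses 57.5 and 19.1 uM final.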
* marks the source's active call; other numbers are inactive results; i = inactive; u = inconclusive; x = not tested or not shown. Rows were chosen to be rich in hits. Some 2.8% of all compounds tested hit in one or more screens of this group.

SMILES	KDM5B inhibitor	IP6K1 inh
COc1ccc2[nH]c3c(c2c1)CCNC31CCN(Cc2scnc2C)CC1	u	-4
Cc1ccccc1CN1CCc2nc(C(=O)Nc3ccccc3)oc2CC1	28µM*	0
Cc1ccc(-c2cc3c(ccn3C(C)C)c(C(=O)NCc3c(C)cc(C)[nH]c3=O)n2)cn1	u	-14
Cn1nc(NC(=O)Cc2c[nH]c(=O)[nH]c2=O)c2c(N3CCOCC3)cccc21	u	-12
COc1nccnc1NS(=O)(=O)c1ccc(N)cc1	x	6
CC(C)c1noc(-c2cccn3c(CNC(=O)C4CC4)nnc23)n1	28µM*	7
O=C(NC1CC1)C1CCCCN1Cc1ccc(-c2cccs2)cc1 (centres undefined)	x	3
Cc1cc2cc(-c3c(C)noc3C)nc(-c3ccnn3C)c2o1	u	-6
CC1(CCCCN2CCOCC2)COc2ccc(C(=O)Nc3ccc4[nH]ccc4c3)cc2N1 (centres undefined)	i	2
O=C(NCC(=O)N1CCCCC1)c1ccc(-c2cnc3ccccc3c2)cc1	x	5
O=C(NC1CC1)c1ccc2oc(-c3ccnc(Cl)c3)nc2c1	x	10
CS(=O)(=O)N[C@H]1C[C@H]2C(=O)Nc3ccc(-c4ccc5c(c4)OCO5)cc3C(=O)N2C1	i	1
NC(=O)c1cc(Sc2ccc3c(c2)OCCCO3)nc2ccccc12	i	x
Cn1cc(-c2cc(=O)c3ccnc(NCc4ccc(F)cc4)c3o2)cn1	32µM*	-15
COc1ccc(-c2nc(C)c(C)cc2C#N)c2cccnc12	32µM*	34
COc1cccc(C(=O)NC2CCN(c3ccnc4ccnn34)CC2)c1	x	12
O=c1ncn(CC2CC2)c2ccc(-c3ccc4c(c3)OCO4)nc12	i	0
CC(C)c1cc(C(N)=O)c(NC(=O)Cc2c(F)cccc2Cl)s1	i	x
Cc1cc(NC(=O)CNc2cc(S(=O)(=O)N3CCOCC3)ccc2N2CCCC2)no1	i	x
COCC1(CNC(=O)c2cccc(OC)c2)C[C@@H](O)[C@@H](O)C1 (some centres undefined)	i	3
Cc1cccc(CNC(=O)c2c(C)noc2-c2ccc3c(c2)OCO3)c1	32µM*	-1
COc1cc(-c2ccnc3ncnn23)cc(OC)c1OC	u	1
Cc1ccc(-n2nc(-c3c(C)nc4scc(CC(=O)N5CCCC5)n4c3=O)cc2C)cc1	u	12
CC(O)c1cc2n(n1)CCN(C(=O)c1nc3ccccc3n(C)c1=O)C2 (centres undefined)	25µM*	19
CC1=C[C@@H](CN2CCOCC2)[C@H](C(C)C)C[C@H]1Cc1nnc(-c2ccccc2)o1	i	0
SMILES	KDM5B inhibitor	IP6K1 inh
CCN1CCN(C(=O)c2nc3sccn3c2-c2ccc(C)cc2)CC1	x	2
N#Cc1ccc(N2C[C@@H]3OCC(=O)N(CC4CCCCC4)[C@@H]3C2)nc1	35µM*	-7
O=C(O)CCn1ncc2cc(OCC3CCN(c4ncc(F)cn4)CC3)ccc21	35µM*	-9
Cc1cc(-c2nc3ccncc3[nH]2)c(C)[nH]1	32µM*	-4
Cc1ccc(Nc2ccnc(N3CCC(NC(=O)c4ccccc4Cl)CC3)n2)cc1	x	-12
COC1CCN(c2ccc(-c3nc(COc4ccccc4)no3)cn2)CC1	28µM*	10
Cn1cccc1/C=C(\C#N)c1ccc(Cl)cc1Cl	i	x
O=C(NCc1nnc2cc(-c3nc(C4CC4)no3)ccn12)c1ccc(F)c(F)c1	28µM*	23
O=C(NCc1ccc(C(F)(F)F)cc1)C1CCN(Cc2ccccc2-c2cccnc2)CC1	x	7
CC1=C[C@@H](CNC(=O)C2CCCCC2)[C@H](C(C)C)C[C@H]1CC(=O)N1CCN(c2ccccn2)CC1	35µM*	16
Cc1cccc(C(=O)NC(C)C(=O)OC(C)C(N)=O)c1 (centres undefined)	i	x
CCCCCN1CCN(c2nc3c(c(=O)[nH]c(=O)n3C)n2Cc2ccccc2C)CC1	i	x
O=C(Nc1ccc(Oc2ccccc2)cc1)N[C@H]1CO[C@H]2[C@@H]1OC[C@H]2OC(=O)Nc1cccc2ccccc12	u	5
O=C(Nc1noc2ccccc12)c1cccc(Cl)c1Cl	i	-4
O=C(NC1CCCCCC1)c1ccc2nc(-c3ccnc(Cl)c3)oc2c1	x	10
COc1ccccc1Nc1ccnc(N2CCCC(C(=O)NC(C)C)C2)n1 (centres undefined)	x	3

Assay outcomes (PubChem)
